From PubChem BioAssay come the findings set out here.

Each structure is given as a SMILES string. Calls of active or inactive are those of the source.

One assay concerns the target Albumin (Bos taurus) (UniProt P02769). Description: bovine serum albumin binders on microarray, profiling panel, artefact control for SMM control protein annotation, biochemical, small-molecule microarray, Alexa647 label, 635/667 nm fluorescence (AID 1118).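 Further: score merges 667 nm emission intensity and signal-to-noise per printed compound spot.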 The following applies: BSA-A647 binding, fluorescence 635 nm, higher = more signal.
Assay [1] can be described thus: small-molecule microarray binders of probe aXIP, primary screen, biochemical, NeuroSMM set, 635/667 nm fluorescence (AID 1119).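 Further: probe is the protein aXip251-270 applied at 1 µg/mL to compound-printed slides; binding of probe to printed compounds measured as 667 nm fluorescence plus signal to noise.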 To be noted: higher = more signal, called active from +8 up or from −8 down.
Assay [2] can be described thus: small-molecule binders of probe aNOTCH3, primary screen, biochemical, small-molecule microarray, 635/667 nm fluorescence (AID 1120).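 Further: probe is a biotin-tagged antibody raised against NOTCH3 rather than NOTCH3 protein; score merges spot fluorescence near 667 nm with spot signal to noise.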 The following applies: higher = more signal.
Assay [3] can be described thus: small-molecule binders of probe aNOTCH2, primary screen, biochemical, small-molecule microarray, 635/667 nm fluorescence (AID 1121).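 Further: score merges feature fluorescence read at 667 nm with its signal to noise.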 To be noted: higher = more signal.
In assay [4] the target is Carbonic anhydrase 2 (Homo sapiens) (UniProt P00918). Nature of the assay: CAII small-molecule binders, profiling panel, biochemical, small-molecule microarray, Alexa647-labelled CAII (AID 1122). To be noted: CAII-A647 binding fluorescence, higher = more signal.
Assay [5] is described as follows: COS7 lysate on small-molecule microarray, probe aHis, 635 nm (AID 1123).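 Further: z-score combines 667nm fluorescence intensity with signal-to-noise per printed compound spot.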 The following applies: COS7 cell lysate, fluorescence, higher = more signal.
A short description of assay [6]: compound binding in COS7 lysate, probe aLAP1, primary screen, cell lysate, small-molecule microarray (AID 1124).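 Further: lysate comes from COS7 cells expressing LAP1 and is applied at 0.3 µg/mL; score merges spot fluorescence near 667 nm with signal-to-noise over triplicate slides.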 To be noted: probe aLAP1, fluorescence, higher = more signal.
A further assay concerns Sam68 (KHDRBS1). Description: Sam68 small-molecule binders, primary screen, biochemical, small-molecule microarray, 635 nm fluorescence (AID 1125).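 Further: score merges 667 nm channel intensity with signal to noise over triplicate slides.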 To be noted: small-molecule microarray binding, higher = more signal.
Assay [7] deals with Chordin-like protein 2 (CHRDL2). Description: CHRDL2 small-molecule binders, primary screen, biochemical, small-molecule microarray, 635 nm fluorescence (AID 1126).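 Further: printed compound slides probed with Chrdl2 protein at 4 µg/mL for 1 h at 4 C; score merges 667 nm emission intensity with signal to noise over three replicate slides.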 To be noted: small-molecule microarray binding, fluorescence 635 nm; higher = more signal.
Assay [8] deals with Concanavalin-A (Canavalia ensiformis) (UniProt P02866). Description: ConA small-molecule binders, primary screen, artefact control for SMM control protein annotation, biochemical, small-molecule microarray, Alexa647 label, 635 nm (AID 1127).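 Further: z combines 667 nm emission intensity with signal-to-noise across three replicate slides.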 To be noted: ConA-A647 binding fluorescence, higher = more signal.
Assay [9] in a line: anti-His antibody binders, primary screen, artefact control for SMM control protein annotation, biochemical, small-molecule microarray, 635 nm fluorescence (AID 1128).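 Further: score merges feature fluorescence with signal-to-noise for each printed compound spot.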 To be noted: anti-His Alexa647 antibody binding, higher = more signal.
Assay [10] relates to Human papillomavirus type 1a E7 protein (residues 1-88). Description: HPV1a E7 small-molecule binders, primary screen, biochemical, small-molecule microarray, residues 1-88, 635 nm (AID 1129). To be noted: small-molecule microarray binding, fluorescence 635 nm; higher = more signal.
In assay [11] the target is Focal adhesion kinase 1 (Homo sapiens) (UniProt Q05397). Description: small-molecule microarray binders of FAK, primary screen, biochemical, 635/667 nm fluorescence, BSA, DTT (AID 1130).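 Further: composite of spot emission at 667 nm and signal to noise over triplicate slides.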 The following applies: PTK2 binding, 635 nm fluorescence, higher = more signal.
Assay [12] has as its system Fibrinogen (Alexa647-labelled). Description: fibrinogen binders on compound microarrays, profiling panel, artefact control for SMM control-protein annotation, biochemical, small-molecule microarray, 635/667 nm fluorescence (AID 1131).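 Further: z-score merges 667 nm fluorescence with per-spot signal-to-noise over triplicate slides.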 To be noted: fibrinogen-A647 binding fluorescence, higher = more signal.
Assay [13] addresses Follistatin (Homo sapiens) (UniProt P19883). Nature of the assay: follistatin binders on small-molecule microarrays, primary screen, biochemical, small-molecule microarray, 635/667 nm fluorescence (AID 1132). To be noted: FST binding, 635 nm fluorescence, higher = more signal.
In assay [14] the target is Fibroblast growth factor 2 (Homo sapiens) (UniProt P09038). Description: FGF2 binders on small-molecule microarrays, primary screen, biochemical, small-molecule microarray, 635/667 nm fluorescence (AID 1133). The following applies: small-molecule microarray binding, FGF2, fluorescence 635/667; higher = more signal.
A short description of assay [15]: mitochondrial membrane potential change in A549 cells, profiling panel, cell-based, JC-1 fluorescence, basal, 24 h, 100 nL (AID 1138).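 Further: A549 lung adenocarcinoma cells under basal conditions with no added stimulus; test concentration not given here.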 To be noted: higher = more signal.
For a further assay, the system named is Lefty1. Nature of the assay: Lefty1 binders on small-molecule microarrays, primary screen, biochemical, small-molecule microarray, 635/667 nm fluorescence (AID 1139). The following applies: small-molecule microarray binding, fluorescence 635/667; higher = more signal.
The subject of assay [16] is wheat germ agglutinin (Triticum aestivum), Alexa647-labelled. Description: wheat germ agglutinin binders on compound microarrays, profiling panel, artefact control for SMM control-protein annotation, biochemical, small-molecule microarray, 635/667 nm fluorescence (AID 1140).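 Further: score merges 667 nm feature emission with signal to noise over triplicate slides.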 To be noted: WGA-A647 binding, 635 nm fluorescence, higher = more signal.
Assay [17] deals with Luciferin 4-monooxygenase (Photinus pyralis) (UniProt P08659). Nature of the assay: firefly luciferase enzyme inhibitors, primary screen, biochemical, luminescence, purified enzyme, 2006 set (AID 1141).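 Further: cell-free assay with purified firefly luciferase at 100 ng per well in PBS; test concentration not given here.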 To be noted: SteadyGlo luminescence, 30 min, higher = more signal, called active from +8 up or from −8 down.
Chain of Luciferin 4-monooxygenase (Photinus pyralis) (P08659 whole entry, looked up): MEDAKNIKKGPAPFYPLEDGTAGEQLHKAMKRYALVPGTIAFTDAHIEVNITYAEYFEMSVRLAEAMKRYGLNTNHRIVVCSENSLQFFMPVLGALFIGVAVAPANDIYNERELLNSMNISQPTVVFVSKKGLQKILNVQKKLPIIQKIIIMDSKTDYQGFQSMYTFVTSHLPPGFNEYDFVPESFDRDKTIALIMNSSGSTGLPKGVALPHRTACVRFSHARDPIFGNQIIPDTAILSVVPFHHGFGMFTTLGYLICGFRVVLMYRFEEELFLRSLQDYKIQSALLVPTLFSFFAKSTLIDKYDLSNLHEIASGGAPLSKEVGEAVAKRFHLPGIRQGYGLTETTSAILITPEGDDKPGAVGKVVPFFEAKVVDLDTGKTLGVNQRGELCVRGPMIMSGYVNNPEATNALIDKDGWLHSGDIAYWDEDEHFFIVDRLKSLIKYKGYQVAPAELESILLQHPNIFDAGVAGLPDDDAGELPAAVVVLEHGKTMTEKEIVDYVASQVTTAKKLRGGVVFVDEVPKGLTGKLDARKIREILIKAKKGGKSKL

Chain of Albumin (Bos taurus) (P02769 whole entry, looked up): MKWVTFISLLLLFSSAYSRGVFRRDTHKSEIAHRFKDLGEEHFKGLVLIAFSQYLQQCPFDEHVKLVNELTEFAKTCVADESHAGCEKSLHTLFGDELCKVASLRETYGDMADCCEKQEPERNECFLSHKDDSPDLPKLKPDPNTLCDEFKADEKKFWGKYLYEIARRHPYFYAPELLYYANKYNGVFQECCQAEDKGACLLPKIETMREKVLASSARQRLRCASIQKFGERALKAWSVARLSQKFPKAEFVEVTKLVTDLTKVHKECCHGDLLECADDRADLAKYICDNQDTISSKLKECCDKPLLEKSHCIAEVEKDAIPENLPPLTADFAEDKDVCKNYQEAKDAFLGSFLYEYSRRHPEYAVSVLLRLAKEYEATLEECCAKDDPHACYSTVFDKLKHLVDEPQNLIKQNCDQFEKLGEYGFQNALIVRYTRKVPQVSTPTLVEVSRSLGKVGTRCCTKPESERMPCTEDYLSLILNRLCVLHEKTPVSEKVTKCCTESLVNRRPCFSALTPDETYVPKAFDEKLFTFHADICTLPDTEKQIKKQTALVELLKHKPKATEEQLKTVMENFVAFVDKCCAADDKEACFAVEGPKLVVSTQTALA
Chain of Concanavalin-A (Canavalia ensiformis) (P02866 whole entry, looked up): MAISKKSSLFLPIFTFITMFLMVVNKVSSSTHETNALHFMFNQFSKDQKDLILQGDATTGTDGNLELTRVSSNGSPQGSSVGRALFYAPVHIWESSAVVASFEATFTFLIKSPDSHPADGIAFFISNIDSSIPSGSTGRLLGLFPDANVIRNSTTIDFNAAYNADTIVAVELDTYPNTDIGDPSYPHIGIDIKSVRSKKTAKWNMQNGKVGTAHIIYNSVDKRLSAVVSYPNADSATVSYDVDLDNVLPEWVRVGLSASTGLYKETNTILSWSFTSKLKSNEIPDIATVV
Chain of Follistatin (Homo sapiens) (P19883 whole entry, looked up): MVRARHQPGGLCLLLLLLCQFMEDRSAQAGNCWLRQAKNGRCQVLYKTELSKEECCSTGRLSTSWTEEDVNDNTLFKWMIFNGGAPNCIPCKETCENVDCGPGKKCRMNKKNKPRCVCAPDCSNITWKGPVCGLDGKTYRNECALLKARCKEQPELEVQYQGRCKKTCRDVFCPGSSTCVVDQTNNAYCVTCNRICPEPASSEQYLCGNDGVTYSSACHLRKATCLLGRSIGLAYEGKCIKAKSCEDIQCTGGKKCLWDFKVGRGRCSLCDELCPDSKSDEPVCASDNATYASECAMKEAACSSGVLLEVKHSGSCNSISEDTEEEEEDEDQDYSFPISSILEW
Chain of Fibroblast growth factor 2 (Homo sapiens) (P09038 whole entry, looked up): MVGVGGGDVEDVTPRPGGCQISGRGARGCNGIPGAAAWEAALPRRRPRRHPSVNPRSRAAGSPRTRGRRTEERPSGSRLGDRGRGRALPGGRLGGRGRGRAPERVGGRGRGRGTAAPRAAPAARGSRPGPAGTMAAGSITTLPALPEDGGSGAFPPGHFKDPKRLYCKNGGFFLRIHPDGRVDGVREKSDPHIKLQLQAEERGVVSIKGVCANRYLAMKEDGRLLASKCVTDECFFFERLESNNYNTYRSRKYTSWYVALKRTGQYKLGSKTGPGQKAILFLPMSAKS
Chain of Focal adhesion kinase 1 (Homo sapiens) (Q05397 whole entry, looked up): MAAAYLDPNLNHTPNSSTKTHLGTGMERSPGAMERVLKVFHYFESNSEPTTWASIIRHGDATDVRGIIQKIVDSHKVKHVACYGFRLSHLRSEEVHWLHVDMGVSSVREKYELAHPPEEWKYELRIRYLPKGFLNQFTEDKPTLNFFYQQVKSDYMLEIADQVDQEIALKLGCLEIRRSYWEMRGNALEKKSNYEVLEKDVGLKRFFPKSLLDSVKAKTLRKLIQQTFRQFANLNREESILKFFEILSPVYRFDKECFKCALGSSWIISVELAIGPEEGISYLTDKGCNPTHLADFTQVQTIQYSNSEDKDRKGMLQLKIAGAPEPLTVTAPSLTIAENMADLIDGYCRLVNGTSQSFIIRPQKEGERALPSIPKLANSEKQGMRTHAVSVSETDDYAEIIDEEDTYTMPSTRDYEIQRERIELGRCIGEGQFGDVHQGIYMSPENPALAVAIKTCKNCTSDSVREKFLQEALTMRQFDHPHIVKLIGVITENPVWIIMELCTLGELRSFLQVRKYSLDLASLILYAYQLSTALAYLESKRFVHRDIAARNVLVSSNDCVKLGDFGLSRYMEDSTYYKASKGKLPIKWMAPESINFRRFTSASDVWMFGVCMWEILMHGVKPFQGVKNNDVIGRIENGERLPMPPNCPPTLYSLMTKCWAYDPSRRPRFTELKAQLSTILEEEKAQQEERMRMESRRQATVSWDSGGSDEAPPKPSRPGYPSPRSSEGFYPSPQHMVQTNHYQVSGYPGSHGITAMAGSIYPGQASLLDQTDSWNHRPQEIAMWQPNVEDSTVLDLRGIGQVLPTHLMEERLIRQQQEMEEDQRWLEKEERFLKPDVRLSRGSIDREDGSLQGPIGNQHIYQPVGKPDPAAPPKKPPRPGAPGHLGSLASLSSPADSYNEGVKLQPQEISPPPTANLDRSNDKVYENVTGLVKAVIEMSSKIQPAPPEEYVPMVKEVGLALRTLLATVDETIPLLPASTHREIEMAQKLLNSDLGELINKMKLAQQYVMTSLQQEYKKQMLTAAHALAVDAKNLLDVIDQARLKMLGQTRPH

Regarding `COC(=O)[C@@]1(Cc2ccc(OC)cc2)[C@H]2c3cc(C(=O)N(C)C)n(Cc4ccc(C)o4)c3C[C@H]2CN1C(=O)c1ccccc1`, the composite z-score with Albumin (Bos taurus) is 0.814; in assay [2], 0.517; in [3] it was 0.204; in assay [4] it was 0.806; in assay [5] it was 2.99; in [6], 0.463. The composite z-score is 0.933 in the assay on Sam68 (KHDRBS1); -0.905 in assay [7]; 0.842 in [8]; 0.787 in assay [9]; 1.26 in assay [10]; 0.877 in assay [11]. Also, the composite z-score is 0.984 in assay [12]; 0.262 in assay [13]; -0.48 in assay [14]; -0.0198 in the assay on Lefty1; 1.1 in assay [16]. Besides, the composite Z-score in assay [1] was 1.24 (inactive). In addition, the z-score in assay [15] was 1.26; in [17], -18.5 (active).

Turning to `C=CC[C@@H](OC(=O)Nc1ccc(SC)cc1)c1ccc(O)c(F)c1`, the composite z-score is -0.102 with Albumin (Bos taurus); -0.0647 in assay [2]; -0.114 in [3]; 0.643 in [4]; 0.527 in assay [5]; 0.341 in [6]. The composite z-score in the assay with Sam68 (KHDRBS1) was 0.152; in [7], 0.268; in assay [8], -0.0538; in assay [9], 2.11; in assay [10] it was 0.57; in assay [11], 0.274. Also, the composite z-score in [12] is 0.221; in [13], 1.06; in assay [14] it was 1.11; in the assay with Lefty1, 0.394; in assay [16], 0.904. In assay [1], the composite Z-score is 0.452 (inactive). Also, the z-score is -1.12 in [15] and -3.58 (inactive) in assay [17].

`C=CC[C@@H](OC(=O)Nc1ccc(OC)cc1)c1ccc(O)c(F)c1`: the composite z-score in the assay with Albumin (Bos taurus) is 0.66; in assay [2] it was -0.266; in [3], -0.153; in [4], 0.493; in assay [5] it was 1.93; in assay [6], 0.738. Also, the composite z-score with Sam68 (KHDRBS1) was -0.56; in assay [7], -0.861; in assay [8], -0.9; in assay [9], 0.0579; in [10] it was -0.0596; in assay [11] it was 0.676. Besides, the composite z-score in assay [12] was -0.699; in assay [13], 0.0619; in assay [14], -0.448; in the assay on Lefty1, -0.201; in assay [16], -0.733. The composite Z-score in assay [1] was 0.683 (inactive). The values for the z-score in [15] and in [17] were -1.71 and -4.17 (inactive), respectively.

Regarding `[N-]=[N+]=Nc1ccccc1C[C@]1(C(=O)NCC(O)CO)COC(c2ccc(OCCCO)cc2)=N1` (stereo not given in full), the composite z-score with Albumin (Bos taurus) was 0.407; in assay [2] it was 0.0339; in assay [3], -0.0482; in [4] it was 0.753; in assay [5] it was 2.09; in assay [6] it was 0.282. Also, the composite z-score is -0.206 in the assay with Sam68 (KHDRBS1); -1.21 in [7]; 0.832 in assay [8]; 1.91 in assay [9]; 1.23 in assay [10]; 0.352 in assay [11]. In addition, the composite z-score in assay [12] was 0.579; in assay [13], -0.0953; in assay [14], -0.483; in the assay with Lefty1, -0.729; in assay [16], 0.14. For the same molecule, the composite Z-score in assay [1] was 0.371 (inactive). The z-score was 2 in assay [15] and -4.04 (inactive) in assay [17].

Regarding `CCOC(=O)C1=CC[C@@H](c2ccccc2F)N(S(=O)(=O)c2ccc(C)cc2)[C@H]1c1ccccc1`, the composite z-score with Albumin (Bos taurus) worked out at 0.437; in assay [2] it was 0.103; in assay [3] it was 0.0416; in assay [4], 0.338; in [5], 1.19; in [6], 0.212. Besides, the composite z-score was 1.18 in the assay on Sam68 (KHDRBS1); 0.0943 in assay [7]; 0.83 in assay [8]; 0.477 in assay [9]; 1.07 in [10]; 0.13 in [11]. Further, the composite z-score in assay [12] turned out to be 0.756; in assay [13], 0.685; in [14] it was 0.0808; with Lefty1, 0.644; in [16], 0.349. The composite Z-score in assay [1] was -0.244 (inactive). Further, the z-score was 1.4 in assay [15] and 1.56 (inactive) in assay [17].

Regarding `CC(C)C(O)C1C=CC2C(=O)N(c3ccccc3)C(=O)C2N1Nc1ccccc1` (stereo not given), the composite z-score in the assay with Albumin (Bos taurus) was 0.938; in assay [2], 0.228; in assay [3] it was -0.131; in assay [4], 0.698; in assay [5], 3.02; in assay [6], 0.281. Moreover, the composite z-score in the assay on Sam68 (KHDRBS1) was 1.31; in [7], -0.235; in [8] it was 0.966; in [9] it was 0.331; in assay [10], 1.29; in assay [11] it was 0.463. The composite z-score in [12] was 1.05; in [13], 0.986; in [14] it was -0.11; with Lefty1, 0.63; in assay [16] it was 1.14. Further, in [1], the composite Z-score was -0.221 (inactive). Also, the z-score was 0.0126 in assay [15] and 0.172 (inactive) in [17].
